In PubChem BioAssay one finds composite z-score and z-score data, which are given here for 5 compounds.

Calls of active or inactive are those of the source.

Test [1] can be described thus: binders of probe aFSTL3 on microarray, primary screen, stem cell growth factor project, biochemical, small-molecule microarray, fluorescence 635/667 (AID 1064).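 Further: measures binding of the biotinylated anti-FSTL3 antibody to printed compounds.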 Particulars: higher = more signal.
Test [2] can be described thus: binders from COS7 lysate, DM2A8 probe, primary screen, torsin A project, cell lysate, small-molecule microarray, fluorescence 635/667 (AID 1065). Particulars: higher = more signal, COS7 lysate expressing mutant human TOR1A.
The nature of test [3]: binders of probe aFGF2 on microarray, primary screen, stem cell growth factor project, biochemical, small-molecule microarray, fluorescence 635/667 (AID 1067).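 Further: measures binding of biotinylated aFGF2 protein to printed compounds on slides; z-score merges feature fluorescence and signal-to-noise across triplicate slides.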 Particulars: higher = more signal.
A short description of test [4]: binders of probe aFGF10 on microarray, primary screen, stem cell growth factor project, biochemical, small-molecule microarray, fluorescence 635/667 (AID 1071).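 Further: score merges 667 nm spot intensity and signal to noise from triplicate slides.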 The conditions noted are these: higher = more signal.
Test [5] has as its target Neurogenic locus notch homolog protein 2 (Homo sapiens) (UniProt Q04721). Put plainly: Notch2 binders on small-molecule microarrays, primary screen, biochemical, small-molecule microarray, 635 nm fluorescence, stem cell growth factors (AID 1073). The conditions noted are these: Notch2 binding, higher = more signal.
The target of test [6] is Pro-neuregulin-1, membrane-bound isoform (Homo sapiens) (UniProt Q02297). In words: NRG1 binders on small-molecule microarrays, primary screen, psychiatric disease protein project, biochemical, small-molecule microarray, fluorescence 635/667 (AID 1075).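 Further: score combines 667 nm spot fluorescence with signal to noise.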 The conditions noted are these: NRG1 binding, 635 nm fluorescence, higher = more signal.
For test [7], the system named is Neuregulin-1 EGF-like domain. Put plainly: binders of neuregulin-1 EGF-like domain, primary screen, biochemical, small-molecule microarray, 635 nm fluorescence (AID 1081).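 Further: binding of the protein to compounds printed on small-molecule microarray slides.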 Particulars: small-molecule microarray binding, higher = more signal.
A short description of test [8]: FRG1 promoter luciferase signal modulators, primary screen, FRG1 inhibition for FSHD, cell-based, C2C12 myotubes, firefly/Renilla luciferase, luminescence (AID 1084). Particulars: higher = more signal, called active from +8 up or from −8 down.
The nature of test [9]: binders of probe aFST on microarray, primary screen, stem cell growth factor project, biochemical, small-molecule microarray, fluorescence 635/667 (AID 1086).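 Further: score merges 667 nm fluorescence with signal-to-noise of each printed compound spot.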 Particulars: higher = more signal.
Test [10] can be described thus: binders of probe aHhip on microarray, primary screen, stem cell growth factor project, biochemical, small-molecule microarray, fluorescence 635/667 (AID 1087).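 Further: score merges spot fluorescence at 667nm with spot signal to noise ratio.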 Particulars: higher = more signal.
Test [11] concerns PRMT1 (protein arginine N-methyltransferase 1). In words: PRMT1 binders on small-molecule microarrays, primary screen, biochemical, small-molecule microarray, 635 nm fluorescence (AID 1088).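 Further: binding of Prmt1 protein to compounds spotted on small-molecule microarray slides.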 Particulars: small-molecule microarray binding, higher = more signal.
Test [12] is described as follows: yeast growth modulation, basal conditions, primary screen, YJM789 clinical isolate, OD600, 24 h (AID 1089).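 Further: growth of clinical yeast isolate S. cerevisiae YJM 789 seeded 1000 cells per well; test concentration not given here.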 The conditions noted are these: S. cerevisiae YJM789 growth, higher = more signal, called active from +8 up or from −8 down.
Test [13] can be described thus: fission yeast growth modulation, primary screen, strain 972, OD600, 24 h, no modulator (AID 1090).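 Further: basal condition with compound alone and no growth modifier present; test concentration not given here.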 Particulars: S. pombe 972 growth, higher = more signal, called active from +8 up or from −8 down.
Test [14] can be described thus: S. cerevisiae growth modulation with rapamycin, primary screen, strain BY4716, OD600, 96 h (AID 1091). Further: test concentration not given here. The conditions noted are these: higher = more signal, called active from +8 up or from −8 down.
Test [15] has as its target Torsin-1A-interacting protein 2 (Homo sapiens) (UniProt Q8NFQ8). Put plainly: LULL1 binders on small-molecule microarray, primary screen, cell lysate, human LULL1 lysate, 635/667 nm fluorescence (AID 1092).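 Further: probe is lysate of COS7 cells overexpressing human LULL1; score merges per-feature 667 nm fluorescence with signal-to-noise.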 The conditions noted are these: hLULL1 lysate binding, 635 nm fluorescence, higher = more signal.
A short description of test [16]: E. coli growth modulation, two-sided OD650, primary screen, E. coli filamentation project, strain DRC41, 24 h (AID 1093).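 Further: MC1000 strain lacking acrAB efflux and sulA so SOS filamentation is blocked; test concentration not given here.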 Particulars: OD650, 24 h, higher = more signal, called active from +8 up or from −8 down.
The nature of test [17]: small-molecule microarray binders of probe aLefty2, primary screen, biochemical, biotinylated probe, 635/667 nm fluorescence (AID 1094).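 Further: score merges spot fluorescence near 667 nm with spot signal-to-noise ratio.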 The conditions noted are these: higher = more signal.
Test [18] deals with Noggin (protein binding on small-molecule microarray). In words: Noggin binders on small-molecule microarray, primary screen, biochemical, 635/667 nm fluorescence (AID 1095).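 Further: score merges 667 nm feature fluorescence with signal to noise over triplicate slides.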 Particulars: 635 nm fluorescence, higher = more signal.
In test [19] the target is Neurogenic locus notch homolog protein 3 (Homo sapiens) (UniProt Q9UM47). In words: NOTCH3 binders on small-molecule microarray, primary screen, biochemical, 635/667 nm fluorescence (AID 1096). Particulars: NOTCH3 binding, 635 nm fluorescence, higher = more signal.
Sequence of Neurogenic locus notch homolog protein 3 (Homo sapiens) (Q9UM47 whole entry, looked up): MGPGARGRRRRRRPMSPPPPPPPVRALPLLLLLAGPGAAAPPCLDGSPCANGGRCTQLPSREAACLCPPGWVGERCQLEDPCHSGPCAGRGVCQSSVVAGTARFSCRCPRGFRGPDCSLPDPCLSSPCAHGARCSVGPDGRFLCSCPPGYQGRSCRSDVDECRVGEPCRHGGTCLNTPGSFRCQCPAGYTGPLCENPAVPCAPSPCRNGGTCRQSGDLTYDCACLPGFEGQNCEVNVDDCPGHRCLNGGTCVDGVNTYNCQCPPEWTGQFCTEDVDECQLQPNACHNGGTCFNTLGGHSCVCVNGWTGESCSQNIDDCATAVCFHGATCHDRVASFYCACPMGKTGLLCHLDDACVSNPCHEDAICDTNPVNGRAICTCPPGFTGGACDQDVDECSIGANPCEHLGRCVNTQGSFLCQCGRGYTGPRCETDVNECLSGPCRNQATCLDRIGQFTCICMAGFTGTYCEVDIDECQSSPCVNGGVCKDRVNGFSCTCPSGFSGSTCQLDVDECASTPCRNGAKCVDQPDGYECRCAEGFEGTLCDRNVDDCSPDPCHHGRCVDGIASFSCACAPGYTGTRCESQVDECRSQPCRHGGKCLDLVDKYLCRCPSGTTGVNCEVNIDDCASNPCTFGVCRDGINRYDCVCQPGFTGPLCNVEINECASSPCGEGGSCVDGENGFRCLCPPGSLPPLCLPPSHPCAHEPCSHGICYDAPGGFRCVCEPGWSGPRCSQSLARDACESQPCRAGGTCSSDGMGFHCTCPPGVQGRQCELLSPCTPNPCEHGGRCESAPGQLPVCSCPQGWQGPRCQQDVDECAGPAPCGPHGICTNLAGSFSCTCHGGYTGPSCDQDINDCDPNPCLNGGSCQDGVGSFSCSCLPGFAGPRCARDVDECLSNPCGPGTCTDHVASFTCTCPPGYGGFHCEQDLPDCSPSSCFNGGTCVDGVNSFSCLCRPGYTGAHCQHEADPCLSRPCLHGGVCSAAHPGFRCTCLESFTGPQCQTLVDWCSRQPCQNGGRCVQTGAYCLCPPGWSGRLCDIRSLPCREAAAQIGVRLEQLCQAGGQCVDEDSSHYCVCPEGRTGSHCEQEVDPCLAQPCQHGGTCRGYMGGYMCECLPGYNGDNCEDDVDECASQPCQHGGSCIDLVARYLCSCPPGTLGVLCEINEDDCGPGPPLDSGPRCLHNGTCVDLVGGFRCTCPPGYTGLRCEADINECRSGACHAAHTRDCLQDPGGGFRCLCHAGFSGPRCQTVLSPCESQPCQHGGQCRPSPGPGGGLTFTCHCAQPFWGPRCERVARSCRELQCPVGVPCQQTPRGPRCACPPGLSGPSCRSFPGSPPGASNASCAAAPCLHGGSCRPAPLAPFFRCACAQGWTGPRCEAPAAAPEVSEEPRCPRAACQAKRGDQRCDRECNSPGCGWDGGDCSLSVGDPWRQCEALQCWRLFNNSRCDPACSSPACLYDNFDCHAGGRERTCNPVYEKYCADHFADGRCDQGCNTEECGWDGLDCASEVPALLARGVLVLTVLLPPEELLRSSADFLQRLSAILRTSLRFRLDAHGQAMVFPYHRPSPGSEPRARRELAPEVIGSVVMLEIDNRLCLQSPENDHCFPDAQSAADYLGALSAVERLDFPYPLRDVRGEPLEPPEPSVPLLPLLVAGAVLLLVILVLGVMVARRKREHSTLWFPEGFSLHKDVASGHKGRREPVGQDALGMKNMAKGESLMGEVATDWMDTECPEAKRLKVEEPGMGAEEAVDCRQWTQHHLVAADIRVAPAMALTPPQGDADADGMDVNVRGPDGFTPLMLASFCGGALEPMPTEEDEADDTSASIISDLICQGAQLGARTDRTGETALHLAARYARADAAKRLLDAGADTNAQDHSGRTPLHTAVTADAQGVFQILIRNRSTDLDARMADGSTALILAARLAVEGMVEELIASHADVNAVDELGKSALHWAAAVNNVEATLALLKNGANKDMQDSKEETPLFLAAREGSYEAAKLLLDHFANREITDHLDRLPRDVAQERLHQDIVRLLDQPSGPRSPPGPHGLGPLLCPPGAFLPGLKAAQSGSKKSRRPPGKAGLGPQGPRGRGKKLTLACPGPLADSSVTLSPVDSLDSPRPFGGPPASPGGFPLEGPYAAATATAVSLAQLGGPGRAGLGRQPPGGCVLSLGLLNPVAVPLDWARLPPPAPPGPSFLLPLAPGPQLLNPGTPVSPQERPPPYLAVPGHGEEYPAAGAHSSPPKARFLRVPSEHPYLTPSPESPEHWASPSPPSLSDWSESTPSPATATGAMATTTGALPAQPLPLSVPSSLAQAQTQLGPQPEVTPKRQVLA
A short description of test [20]: small-molecule microarray binders of probe aEGFR, primary screen, biochemical, biotinylated probe, 635/667 nm fluorescence (AID 1097).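 Further: probe is a biotinylated anti-EGFR antibody binding compounds printed on slides; score combines fluorescence near 667 nm and signal to noise of each spot.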 Particulars: higher = more signal.

Sequence of Neurogenic locus notch homolog protein 2 (Homo sapiens) (Q04721 whole entry, looked up, canonical isoform): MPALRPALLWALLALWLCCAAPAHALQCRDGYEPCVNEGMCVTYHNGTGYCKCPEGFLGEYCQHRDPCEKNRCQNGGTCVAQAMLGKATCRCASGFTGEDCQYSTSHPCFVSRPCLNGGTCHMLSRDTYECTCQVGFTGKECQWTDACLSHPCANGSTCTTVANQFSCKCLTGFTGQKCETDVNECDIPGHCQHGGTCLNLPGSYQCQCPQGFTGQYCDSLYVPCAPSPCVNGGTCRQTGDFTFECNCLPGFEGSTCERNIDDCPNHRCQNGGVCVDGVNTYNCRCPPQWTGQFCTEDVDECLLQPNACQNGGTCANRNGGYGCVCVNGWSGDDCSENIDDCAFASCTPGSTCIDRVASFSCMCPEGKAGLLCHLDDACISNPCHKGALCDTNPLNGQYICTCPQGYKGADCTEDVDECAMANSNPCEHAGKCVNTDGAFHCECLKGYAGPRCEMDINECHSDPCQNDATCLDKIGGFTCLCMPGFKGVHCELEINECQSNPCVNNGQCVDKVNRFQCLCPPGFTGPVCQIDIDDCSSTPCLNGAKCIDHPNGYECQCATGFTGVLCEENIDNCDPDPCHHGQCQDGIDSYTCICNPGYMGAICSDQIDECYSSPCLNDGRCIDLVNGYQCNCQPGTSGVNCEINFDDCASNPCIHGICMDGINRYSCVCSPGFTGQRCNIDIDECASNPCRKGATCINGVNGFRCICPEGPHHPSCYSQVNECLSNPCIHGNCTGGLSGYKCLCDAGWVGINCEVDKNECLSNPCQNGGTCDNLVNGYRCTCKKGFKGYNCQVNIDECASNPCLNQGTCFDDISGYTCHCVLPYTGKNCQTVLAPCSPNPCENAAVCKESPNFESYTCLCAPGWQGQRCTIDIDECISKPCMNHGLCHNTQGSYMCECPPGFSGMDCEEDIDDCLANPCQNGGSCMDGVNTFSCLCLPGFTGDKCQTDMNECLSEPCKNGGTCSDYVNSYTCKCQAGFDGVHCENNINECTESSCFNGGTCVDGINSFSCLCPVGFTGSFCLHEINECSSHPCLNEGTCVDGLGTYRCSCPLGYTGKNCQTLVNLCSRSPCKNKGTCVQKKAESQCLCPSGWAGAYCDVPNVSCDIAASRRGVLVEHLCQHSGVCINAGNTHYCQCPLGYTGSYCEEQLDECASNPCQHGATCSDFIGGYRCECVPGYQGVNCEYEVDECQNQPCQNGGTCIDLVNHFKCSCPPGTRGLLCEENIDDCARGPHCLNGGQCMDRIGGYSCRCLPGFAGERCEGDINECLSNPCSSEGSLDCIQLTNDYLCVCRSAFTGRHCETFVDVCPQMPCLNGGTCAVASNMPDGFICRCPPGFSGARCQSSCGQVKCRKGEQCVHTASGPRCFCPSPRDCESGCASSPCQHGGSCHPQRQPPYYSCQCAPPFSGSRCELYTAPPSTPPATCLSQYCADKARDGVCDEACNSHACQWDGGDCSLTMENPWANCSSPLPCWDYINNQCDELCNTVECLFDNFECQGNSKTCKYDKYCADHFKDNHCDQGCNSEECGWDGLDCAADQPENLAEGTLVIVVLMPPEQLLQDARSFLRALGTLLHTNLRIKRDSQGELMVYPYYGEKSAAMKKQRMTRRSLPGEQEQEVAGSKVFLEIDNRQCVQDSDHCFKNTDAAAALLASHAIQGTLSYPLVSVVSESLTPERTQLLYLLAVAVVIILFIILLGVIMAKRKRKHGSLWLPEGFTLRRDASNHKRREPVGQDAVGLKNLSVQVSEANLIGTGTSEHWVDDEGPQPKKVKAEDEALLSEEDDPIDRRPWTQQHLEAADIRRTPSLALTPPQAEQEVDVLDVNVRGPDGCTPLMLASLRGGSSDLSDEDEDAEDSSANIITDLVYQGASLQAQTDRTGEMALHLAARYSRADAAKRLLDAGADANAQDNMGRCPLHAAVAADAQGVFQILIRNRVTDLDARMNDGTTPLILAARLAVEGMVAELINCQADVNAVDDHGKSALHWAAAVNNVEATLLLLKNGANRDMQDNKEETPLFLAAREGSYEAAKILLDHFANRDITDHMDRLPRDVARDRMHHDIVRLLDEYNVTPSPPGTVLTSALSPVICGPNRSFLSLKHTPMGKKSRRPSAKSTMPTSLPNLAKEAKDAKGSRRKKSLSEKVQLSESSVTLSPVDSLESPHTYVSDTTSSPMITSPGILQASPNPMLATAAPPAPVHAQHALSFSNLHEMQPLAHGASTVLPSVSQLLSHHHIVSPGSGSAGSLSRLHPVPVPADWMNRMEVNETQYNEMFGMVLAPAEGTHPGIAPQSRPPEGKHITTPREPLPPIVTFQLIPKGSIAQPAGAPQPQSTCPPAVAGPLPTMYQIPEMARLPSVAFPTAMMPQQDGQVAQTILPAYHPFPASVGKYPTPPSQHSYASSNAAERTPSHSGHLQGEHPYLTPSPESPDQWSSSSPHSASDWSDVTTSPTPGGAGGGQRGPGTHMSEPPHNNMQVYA

For the compound `Cc1ccc(C(C)C)n1C(=O)OC(C)(C)C`, the composite z-score is -0.504 in test [1]; 0.166 in test [2]; -0.0621 in [3]; 0.357 in test [4]; 0.404 in test [5]; -0.199 in test [6]. The composite z-score is 0.477 in [7]; -0.3 in [9]; 0.0749 in test [10]; 0.0565 in test [11]; 0.345 in test [15]; -0.138 in test [17]. Also, the composite z-score in test [18] was 0.535; in test [19], 0.915; in [20], -0.0549. The z-score in test [8] was -1.08 (inactive); in test [12], -0.923 (inactive); in test [13], -0.817 (inactive); in test [14], -0.665 (inactive); in test [16], -0.315 (inactive).

As for `CC(=O)OC[C@H]1O[C@H](C#CCCc2ccccc2)C=C[C@@H]1OC(C)=O`, the composite z-score in test [1] is -0.692; in test [2], 0.271; in test [3], -0.0732; in test [4] it was 0.335; in test [5] it was 0.445; in test [6] it was 1.22. Besides, the composite z-score in test [7] stood at 0.543; in test [9] it was 0.302; in test [10] it was 0.0053; in test [11], 0.374; in test [15] it was 1.38; in test [17] it was 0.0092. In addition, the composite z-score in test [18] is 0.57; in [19], 0.341; in test [20], -0.021. The z-score in test [8] is 0.0903 (inactive); in [12] it was 0.664 (inactive); in test [13], -2.4 (inactive); in test [14], -0.116 (inactive); in [16], 0.396 (inactive).

On to `COC(=O)[C@@H]1CC[C@H](C)[C@@H](c2ccc(C)cc2)N1C(=O)c1ccc(C=NOC[C@H]2O[C@H](c3ccccc3)C=C[C@@H]2Oc2ccc(OC)cc2)cc1`, for which the composite z-score in test [1] was -0.462; in [2], -0.24; in test [3], -0.154; in test [4], 0.217; in test [5], -0.0637; in test [6], 0.0379. The composite z-score in test [7] is -0.631; in test [9], 0.044; in [10] it was -0.191; in [11], 0.391; in test [15], -0.703; in [17] it was -0.0977. In addition, the composite z-score in test [18] was -0.0296; in test [19] it was 0.107; in test [20] it was -0.0682. Further, the z-score in test [8] was 0.434 (inactive); in test [12], 0.456 (inactive); in test [13], 0.267 (inactive); in [14], 0.0902 (inactive); in test [16], -0.234 (inactive).

Consider `O=C1C=C[C@@H](O)[C@@H]2[C@@H]3C(=O)N(Cc4ccc5c(c4)OCO5)C(=O)[C@@H]3CC[C@@H]12`, for which the composite z-score in [1] was -0.624; in [2] it was -0.0026; in test [3], -0.0925; in [4], 0.28; in [5], 0.628; in test [6], 0.199. Also, the composite z-score in test [7] is 0.764; in [9], 0.233; in test [10] it was 0.0722; in [11] it was -0.846; in test [15], 0.221; in test [17], -0.116. In addition, the composite z-score in test [18] was 0.652; in test [19] it was 0.676; in test [20], -0.0731. The z-score was 0.189 (inactive) in test [8]; 0.564 (inactive) in test [12]; -0.681 (inactive) in test [13]; 0.621 (inactive) in test [14]; 0.446 (inactive) in test [16].

Regarding `COCCNC(=O)OCC1CCCC2(CC(OC(=O)NCc3cccc4ccccc34)CC(CCC(=O)N[C@@H](C)C(=O)OC)O2)O1` (stereo not given in full), the composite z-score was -0.486 in test [1]; 0.0192 in test [2]; -0.0692 in test [3]; 0.662 in [4]; 0.668 in test [5]; 0.737 in [6]. In addition, the composite z-score was 1.03 in test [7]; 0.311 in [9]; -0.0994 in test [10]; 1.55 in test [11]; 1.29 in [15]; -0.145 in [17]. Moreover, the figures for the composite z-score in test [18], in [19] and in test [20] were 1.18, 1.05 and -0.0978, respectively. Further, the z-score in test [8] is -1.43 (inactive); in test [12], 1.48 (inactive); in test [13], 1.4 (inactive); in test [14], 2.67 (inactive); in [16], 0.22 (inactive).
